Reference: PubChem BioAssay (NCI)
The panel holds about 83,000 compounds, 20% with a hit somewhere; the sample as a whole holds those more often.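 Compound tested at a single concentration for 48 hours in 96-well plates; a percent growth value below 10 was scored as active.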 A number with no mark means an inactive call. Calls of active or inactive are those of the source.

Each compound was assayed on OVCAR-3 ovarian (assay: NCI-60 one-dose screen, 48 h (100 = growth as untreated, 0 = no growth, -100 = all killed)). Conditions: 10 µM unless noted.
`O=C(OCC1CCCO1)c1ccc([N+](=O)[O-])cc1` (stereo not drawn) showed a growth of 111%.
In the case of `Cc1ccc(NC(=O)c2ccccc2Cl)cc1`, the growth is reported as 122%.
`C/C(O)=C(/C=N\C(=S)Nc1ccc(S(=O)(=O)Nc2nccs2)cc1)C(=O)Nc1ccccc1C` gave a growth of 97%.
With `NC(=S)N/N=C/c1ccc(Cl)cc1` the growth was 116%.
`Oc1ccc(CCC2CCNc3ccccc32)cc1` (stereo not drawn) was tested, and the growth was 84.1%.
Compound `O=C(NC1CCCCC1)c1ccc(Cl)cc1` has a growth of 102%.
`CCOC(=O)CO` showed a growth of 125%.
In the case of `CC(c1ccccc1)N(C)C` (stereo not drawn), the growth is reported as 120%.
With `CC(CCC#N)(CCC#N)C(=O)c1ccccc1` the growth was 123%.
With `Cc1ccc2nc(-c3ccc(N=Cc4ccccc4O)cc3)sc2c1` the growth was 84.8%.
`Nc1cc2ccccc2c(O)c1O` was tested, and the growth was -39.9% (active).
In the case of `CCOc1ccccc1NC(=O)CCl`, the growth is reported as 95.4%.
Compound `CCC12OC(COc3ccccc3)CN1CCN2c1ccccc1` (stereo not drawn) has a growth of 110% [100 µM].
`Cc1ccc(S(=O)(=O)CCCl)cc1` showed a growth of 131%.
For `CC(C)c1ccccc1NC(=O)N1CCC(C(C)C)CC1`, the growth was 113%.
`COc1ccc(C2CC(c3ccccc3)=Nc3ccccc3S2)cc1` (stereo not drawn) showed a growth of 93.3%.
Work on `NC(CO)(CO)c1ccccc1` yielded a growth of 97.5%.
`C=CC(=O)OC1CCC(C(C)(C)CC)CC1` (stereo not drawn) showed a growth of 109%.
In the case of `Cc1[nH]n(-c2ccccc2)c(=O)c1C=NC(=S)C(N)=S`, the growth is reported as 108%.
`COc1cccc2c1Cc1ccccc1-2` gave a growth of 112%.
Work on `NC(=O)N1CCOCC1` yielded a growth of 103%.
Work on `CCC(=O)Oc1ccc2ccccc2c1` yielded a growth of 108%.
Work on `C=CCN1CCCC1=O` yielded a growth of 128%.
In the case of `O=C(O)c1cccc(-n2ncc(Cl)c(Cl)c2=O)c1`, the growth is reported as 118%.
Compound `Cc1ccc(OC(=O)c2ccccc2)cc1` has a growth of 115%.
For `O=Cc1c(O)c2ccccc2[nH]c1=O`, the growth was 134%.
Work on `CC(=O)c1ccc(C)cc1` yielded a growth of 111%.
Work on `N#Cc1ccc2nc[nH]c2c1` yielded a growth of 102%.
For `CC(=O)[C@@]1(O)CC[C@H]2[C@@H]3CC[C@@H]4CC(=O)CC[C@]4(C)[C@H]3[C@@H](O)C[C@@]21C`, the growth was 109%.
Compound `COC(=O)Cc1cc(COC(C)=O)ccc1C` has a growth of 109%.
For `c1ccc(-c2ccc3ccccc3c2)cc1`, the growth was 103%.
`C=CCC(OC(C)=O)c1ccc(C(C)C)cc1` (stereo not drawn) showed a growth of 162%.
`C=C(OC(C)=O)c1ccccc1` was tested, and the growth was 112%.
`Nc1cccc2cccc(O)c12` gave a growth of 87.1%.
For `CC(=O)c1cccs1`, the growth was 103%.
Compound `CSCCC(NC(=O)C(Cl)Cl)C(=O)O` (stereo not drawn) has a growth of 106%.
In the case of `O=C(O)CSCC(=O)Nc1cc(C(F)(F)F)ccc1Cl`, the growth is reported as 113%.
Work on `CCCCNC(=O)c1ccc(OCC)cc1` yielded a growth of 105%.
